The results in this text go back to publication PMC4336329 (PLoS ONE, 2015).

Hit rate of the full screen: of about 310,000 compounds, about 14,000 (4.5%) showed an effect of 50% or more. The effect is printed as a negative number. Shown is part of a subset that was picked to be rich in strong results.
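Note: peak tail current of the secondary pulse compared with the same well before compound.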

The target in the assay is human ether-à-go-go-related gene (hERG) potassium channel (human, UniProt Q12809). Briefly: primary screen, population patch clamp on CHO cells stably expressing hERG; higher = less effect of the substance.
Sequence of human ether-à-go-go-related gene (hERG) potassium channel (Q12809 whole entry, looked up): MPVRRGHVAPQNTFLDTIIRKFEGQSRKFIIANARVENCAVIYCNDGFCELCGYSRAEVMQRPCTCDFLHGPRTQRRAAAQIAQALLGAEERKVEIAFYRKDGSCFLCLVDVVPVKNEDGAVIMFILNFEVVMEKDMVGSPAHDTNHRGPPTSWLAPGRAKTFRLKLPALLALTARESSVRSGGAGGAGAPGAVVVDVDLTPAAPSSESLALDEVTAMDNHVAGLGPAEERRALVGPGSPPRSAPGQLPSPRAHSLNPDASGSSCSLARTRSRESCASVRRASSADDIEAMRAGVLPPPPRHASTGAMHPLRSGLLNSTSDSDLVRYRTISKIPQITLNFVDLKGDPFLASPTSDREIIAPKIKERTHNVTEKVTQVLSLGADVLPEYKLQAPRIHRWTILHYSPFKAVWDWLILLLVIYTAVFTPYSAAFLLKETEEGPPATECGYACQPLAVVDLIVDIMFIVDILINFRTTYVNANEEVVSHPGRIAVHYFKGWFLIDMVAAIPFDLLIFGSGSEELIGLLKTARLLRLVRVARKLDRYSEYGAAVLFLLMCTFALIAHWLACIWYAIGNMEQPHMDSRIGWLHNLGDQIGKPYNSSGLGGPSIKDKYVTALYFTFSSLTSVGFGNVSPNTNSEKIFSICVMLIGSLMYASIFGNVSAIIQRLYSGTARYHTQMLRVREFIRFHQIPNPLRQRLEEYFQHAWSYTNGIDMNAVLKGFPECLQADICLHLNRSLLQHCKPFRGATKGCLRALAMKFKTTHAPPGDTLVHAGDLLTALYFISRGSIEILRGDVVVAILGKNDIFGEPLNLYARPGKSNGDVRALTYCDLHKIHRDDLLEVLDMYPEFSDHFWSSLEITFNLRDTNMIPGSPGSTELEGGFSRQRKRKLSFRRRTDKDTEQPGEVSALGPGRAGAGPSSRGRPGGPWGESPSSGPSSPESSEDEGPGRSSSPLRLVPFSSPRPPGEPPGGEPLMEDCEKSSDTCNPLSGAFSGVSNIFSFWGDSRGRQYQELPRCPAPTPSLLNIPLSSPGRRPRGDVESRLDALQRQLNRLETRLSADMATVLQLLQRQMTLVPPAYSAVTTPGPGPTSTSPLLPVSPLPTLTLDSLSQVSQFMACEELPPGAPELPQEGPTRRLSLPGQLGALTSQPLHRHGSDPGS
For the compound `CNC(=O)c1[nH]cnc1C(=O)Nc1ccc(OC)cc1`, the “hERG current change (%, negative = inhibition) at 10uM” value was determined as 20.8%. Take `OC(CNCCCCNCC(O)C(F)(F)F)C(F)(F)F` (stereo not drawn): the “hERG current change (%, negative = inhibition) at 10uM” value was 19.8%. The figure for `O=C(NCCc1ccc(F)cc1)c1cc([N+](=O)[O-])ccc1N1CCOCC1` is -71.4%; for `COC(=O)[C@]1(C)CCC[C@@]2(C)C3CC[C@@]4(C)C[C@]3(CCC21)CC(=O)N4Cc1ccc(OC)cc1` (stereo partly drawn) it is 7.82%; for `CC1CCN(c2ccc3nnc(CCC(=O)Nc4ccc(F)cc4)n3n2)CC1` it is -39.6%. `Cc1ccnc(OC(C(=O)O)C(OCCc2ccccc2)(c2ccccc2)c2ccccc2)n1` (stereo not drawn): the “hERG current change (%, negative = inhibition) at 10uM” value was 23.2%. The value for `CCOC(=O)c1cc(-c2ccccc2)nc2c1c(C)nn2-c1ccccn1` was -6.42%; that for `COc1ccc(-c2cc(C(=O)c3c(N)n(C)c(=O)n(C)c3=O)c3ccccc3n2)cc1` was -15.5%; that for `COc1ccc(CN2C(=O)NC3(CCCc4ccccc43)C2=O)cc1F` (stereo not drawn) was -14.4%. The figure for `O=C(CN1CCN(C(=O)C2COc3ccccc3O2)CC1)Nc1ccc(F)cc1` (stereo not drawn) is -75.7%; for `Cc1cc(C)c(C(=O)CSc2nnc(C)s2)c(C)c1` it is 18.2%. The value for `Cc1ccc(OCCOc2ccc(Br)cc2)c([N+](=O)[O-])n1` was -6.68%; that for `CCN(CC)CCn1c(SCC(=O)NCc2ccco2)nc2c(sc3ccccc32)c1=O` was -68.2%; that for `CCN(C(=O)COc1ccccc1[N+](=O)[O-])C1CCS(=O)(=O)C1` (stereo not drawn) was 0.104%. In the case of `Cc1ccc(S(=O)(=O)c2nc(NCCCn3ccnc3)sc2Cl)cc1`, the “hERG current change (%, negative = inhibition) at 10uM” value was -78.6%. Consider `O=C(CCCCn1c(=O)[nH]c2ccsc2c1=O)NCC1CCCO1` (stereo not drawn), for which the “hERG current change (%, negative = inhibition) at 10uM” value is 4.17%. The figure for `COc1ccc(-c2nnc(OC)c3ccccc23)cc1` is -7.99%; for `Cc1ccc(NC(=O)CSCC(=O)Nc2cc(Cl)ccc2N2CCOCC2)cc1` it is -14.8%. The figure for `Cc1noc(C)c1C(=O)NC(C)C1CCCO1` (stereo not drawn) is 3.08%; for `O=C(NCc1cccs1)c1noc2c1CCCC2` it is -2.52%. The value for `Cc1c(Cl)cccc1Nc1nc(N)nc(CN2CCc3ccccc3C2)n1` was -33%. For `CC1=C(C(=O)OCc2ccccc2)C(c2ccc(Cl)cc2Cl)NC(=O)N1CCCCCC(=O)O` (stereo not drawn), the “hERG current change (%, negative = inhibition) at 10uM” value was -16.2%.

As to `COc1ccc(C)c2sc(N(CCCN(C)C)C(=O)CS(=O)(=O)c3ccc(F)cc3)nc12.Cl`, the “hERG current change (%, negative = inhibition) at 10uM” value is reported as -60.3%. The figure for `C#CCOCCOCCOCCNc1nc(N2CCN(C(=O)[C@H](CCCC[NH3+])n3cc(CCCC)nn3)CC2)nc(N2CCN(C(=O)[C@H](CCCC[NH3+])n3cc(CCC(=O)O)nn3)CC2)n1.[Cl-]` is 17.4%; for `COc1ccc(Cn2cc([N+](=O)[O-])nc2C)cc1[N+](=O)[O-]` it is -2.26%. The figure for `Fc1cnc(Cl)nc1N1CCN(c2ccccc2)CC1` is -17.4%. The figure for `CC(=O)Nc1ccc(S(=O)(=O)N(C)CC(=O)OCC(=O)N2CCCCC2)cc1` is -1.43%; for `CCc1ccc(-c2nc(CN3CCCC(C(=O)NCCc4ccc(OC)c(OC)c4)C3)c(C)o2)cc1` (stereo not drawn) it is -50.5%. As for `C[C@H]1CN=C(Nc2ccccc2)N1CCc1ccccc1`, the “hERG current change (%, negative = inhibition) at 10uM” value turned out to be -9.89%. Take `O=C(Cn1ncc2c1-c1ccccc1OC2)N1CCN(Cc2ccc3c(c2)OCO3)CC1`: the “hERG current change (%, negative = inhibition) at 10uM” value is -61.3%. In the case of `Cc1cc(N2CCN(C(=O)c3ccco3)CC2)nc(-c2ccccc2)n1`, the “hERG current change (%, negative = inhibition) at 10uM” value is -65.4%.

Regarding `Cc1ccc(C(C)C)c(OCCN(C)C)c1.O=C(O)C(=O)O`, the “hERG current change (%, negative = inhibition) at 10uM” value stood at -5.47%.

Take `COc1cccc(C2c3[nH]c4ccccc4c3CCN2Cc2cnc(C)s2)c1OC` (stereo not drawn): the “hERG current change (%, negative = inhibition) at 10uM” value came to 2.51%.

On to `Cc1ccccc1-c1cc(C(=O)NCc2ccc3c(c2)OCO3)n(CC2CC(c3cccnc3)=NO2)n1` (stereo not drawn), for which the “hERG current change (%, negative = inhibition) at 10uM” value worked out at -20.8%.

On to `COc1ccc(C2C3=C(CC(C)(C)CC3=O)Oc3ncn(CC(C)C)c(=N)c32)cc1` (stereo not drawn), for which the “hERG current change (%, negative = inhibition) at 10uM” value is -69.1%. The value for `Cc1ccc(C)c(NC(=O)CN2C(=O)CNC2=O)c1` was 0.955%.

As for `S=C1CCC(c2ccc(Cl)cc2)=NN1c1ccccc1`, the “hERG current change (%, negative = inhibition) at 10uM” value amounted to 4.79%. The value for `COc1ccc(Br)cc1CN(C)C(=O)Cc1ccc(S(=O)(=O)N2CCOCC2)s1` was -70.4%; that for `CCCCN(C)C1CCN(C(=S)Nc2ccc(OCC)cc2)CC1` was -76.7%; that for `Br.CCn1c2c(c(=N)c3c1CCC3)CCCC2` was -2.41%.

In the case of `CCCOc1ccc(N2C(=O)C3C(C(C)C)NC4(C(=O)c5ccccc5C4=O)C3C2=O)cc1` (stereo not drawn), the “hERG current change (%, negative = inhibition) at 10uM” value is reported as -0.496%.

As to `O=S(=O)(Nc1ccc(Br)cc1)c1cccc2nonc12`, the “hERG current change (%, negative = inhibition) at 10uM” value stood at 5.71%.

Regarding `Cc1ccc(S(=O)(=O)CC(=O)Nc2ncc([N+](=O)[O-])s2)cc1`, the “hERG current change (%, negative = inhibition) at 10uM” value is 21.8%. In the case of `Cc1cccc2sc(N3CCN(C(=O)C4COc5ccccc5O4)CC3)nc12` (stereo not drawn), the “hERG current change (%, negative = inhibition) at 10uM” value is -31.3%.

As to `Cc1cccc(C)c1OC1(c2ccccc2)OC(=O)c2ccccc21` (stereo not drawn), the “hERG current change (%, negative = inhibition) at 10uM” value is listed as 10.9%. The value for `COc1ccccc1-c1nc(SCC(=O)O)n[nH]1` was -1.65%; that for `COc1ccc(-c2nn3c(-c4ccccn4)nnc3s2)cc1OC` was 10.6%. The figure for `C(=N\N1CCN(c2ccccn2)CC1)/c1ccccn1` is 13.5%; for `O=C(Cn1cc[n+](Cc2ccccc2)c1)c1ccc([N+](=O)[O-])cc1.[Br-]` it is -23.7%. The value for `N#C/C(=C\N1CCN(Cc2ccc3c(c2)OCO3)CC1)c1nc2ccccc2s1` was -52.8%. `Cc1ccc[n+](CC(=O)Nc2ccc(C)c(C)c2)c1.[Cl-]`: the “hERG current change (%, negative = inhibition) at 10uM” value is 10.4%. The value for `COc1ccc(S(=O)(=O)N2CCCC(C(F)(F)F)C2)cc1` (stereo not drawn) was 10.2%. For the compound `COc1ccc(C(c2nnnn2Cc2ccc(F)cc2)N2CCN(c3ccc(OC)cc3)CC2)cc1` (stereo not drawn), the “hERG current change (%, negative = inhibition) at 10uM” value is -7.57%. The value for `OCCN(CCO)c1ncnc2c1sc1nc(N3CCOCC3)c3c(c12)CCCC3` was -13.3%; that for `COc1ccc(/C=C2\S/C(=N/S(=O)(=O)c3cccs3)NC2=O)cc1` was 8.45%; that for `CCN(CC(=O)NC1CCS(=O)(=O)C1)S(=O)(=O)c1cc(C)ccc1C` (stereo not drawn) was 10.2%. The value for `N#Cc1ccc(NC(=O)CN2CCCCCC2)cc1Cl` was -21.3%; that for `CC(C)(C)c1ccc(S(=O)(=O)N(CCCN2CCOCC2)Cc2cccs2)cc1.O=C(O)C(=O)O` was -33.4%. For the compound `CCCC1C(C(=O)OCC)=C(C)NC(C)=C1C(=O)OCC`, the “hERG current change (%, negative = inhibition) at 10uM” value came out at 10.7%. The value for `O=C(COc1ccc(Br)cc1)Nc1ccc(N2CCOCC2)cc1N1CCOCC1` was -7.56%; that for `Cc1ccc(C)c(Cn2c3ccccc3c3cnn(CC(=O)NCCCN4CCOCC4)c(=O)c32)c1` was -49.7%. For the compound `CC(C(=O)Nc1ccc(Cl)cc1Cl)N1CC=C(c2ccccc2)CC1` (stereo not drawn), the “hERG current change (%, negative = inhibition) at 10uM” value was -28.1%. Regarding `O=C(CN1CCN(S(=O)(=O)c2ccccc2)CC1)Nc1ccccc1Cl`, the “hERG current change (%, negative = inhibition) at 10uM” value is on record as -6.93%.

For the compound `O=C(Nc1ccccc1)NC1(C(=O)N2CCN(C(=O)c3ccco3)CC2)CCCCC1`, the “hERG current change (%, negative = inhibition) at 10uM” value is recorded as 0.526%. For the compound `CCOc1ccccc1N1CCN(C(=O)c2cn(CC3CCCCC3)nn2)CC1`, the “hERG current change (%, negative = inhibition) at 10uM” value is on record as -9.95%. The figure for `COC(=O)c1oc2ccc(Br)cc2c1NC(C)=O` is 3.19%; for `Cc1cc(C)c(NC(=S)N(CCCN2CCN(C)CC2)Cc2cccs2)c(C)c1` it is -43.9%; for `COc1ccccc1NC(CC(=O)c1ccccc1)C(=O)OCC(=O)c1ccc(Br)cc1` (stereo not drawn) it is -3.81%. The figure for `COCCCNC(=O)c1ccc(-n2nc(C(F)(F)F)cc2-c2cccs2)cc1` is -30.6%; for `CCOC(=O)C1=C(c2ccc(O)cc2)NC(=O)NC1C` (stereo not drawn) it is 9.47%; for `CCOC(=O)C1CCCN(C(=O)c2cc(Nc3ccc(OC)cc3)nc3ccccc23)C1` (stereo not drawn) it is -15%. The value for `Cl.N=c1n(Cc2ccc(Cl)cc2)c2ccccc2n1CC(O)c1ccco1` (stereo not drawn) was -64.1%. On to `Cc1c(Cl)c(C(=O)Nc2nc3ccccc3n2CCN2CCCCC2)nn1C`, for which the “hERG current change (%, negative = inhibition) at 10uM” value is -68.1%. Take `CCOC(=O)C1=C(N)OC(CCl)=C(C#N)C1c1ccsc1` (stereo not drawn): the “hERG current change (%, negative = inhibition) at 10uM” value is reported as 8.35%. The value for `CCOc1ccc(Nc2cc(C)nc(N3CCOCC3)n2)cc1` was 0.875%; that for `O=C(NCCCn1ccnc1)c1ccco1` was -4.47%; that for `CC(C)OCCCNC(=O)c1cc(-c2cccs2)nc2ccccc12` was 0.89%. For the compound `Cc1cc(-c2nnc(SCC(=O)Nc3cccc(Cl)c3)n2N)n[nH]1`, the “hERG current change (%, negative = inhibition) at 10uM” value is -71.9%.

On to `CN(C)CCN(C(=O)C1CCCCC1)c1nc2cc3c(cc2s1)OCO3.Cl`, for which the “hERG current change (%, negative = inhibition) at 10uM” value is listed as -9.7%. Turning to `Cc1cc(C)n(C(=O)CNC(=O)c2ccco2)n1`, the “hERG current change (%, negative = inhibition) at 10uM” value was 11.9%. For `COc1cc(C(=O)N2CCN(c3ccc([N+](=O)[O-])cc3)CC2)ccc1OCc1c(C)noc1C`, the “hERG current change (%, negative = inhibition) at 10uM” value is -60.2%. The figure for `Cc1cccc(C(=O)N2N=C(c3ccc(NS(C)(=O)=O)cc3)CC2c2cccs2)c1` (stereo not drawn) is -8.44%; for `COCCNCC1C(Oc2ccc(Cl)cc2)C(=O)N1c1ccccc1C.Cl` (stereo not drawn) it is -8.44%; for `Cc1ccc(-c2cc(-c3ccccc3)cc(-c3ccccc3)[n+]2-c2ccccc2C(=O)O)cc1.[O-][Cl+3]([O-])([O-])[O-]` it is -21.5%.
